Data: PubChem BioAssay (NCI)
Compounds without any hit were thinned out: in the full panel of roughly 79,000, 15% have a hit. Rule as the data show it: active = growth inhibition above about 70%; inactive = the rest.

Assays:
[1] = NCI Yeast Anticancer Drug Screen. Data for the rad50 strain (AID 155);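 also: 0% = growth of vehicle-only cultures of the same strain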; details: S. cerevisiae rad50 strain growth inhibition; at 50.0 µM; active compounds read high
Outline: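 A DNA repair-deficient yeast mutant serves as the test organism; compound-induced growth inhibition is calculated against vehicle-treated cells.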

[2] = NCI Yeast Anticancer Drug Screen. Data for the mec2-1 strain (AID 157); details: S. cerevisiae mec2-1 strain, at 50.0 µM, active compounds read high
Outline: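 Test agents were screened against the mec2-1 yeast strain, with defined DNA repair or cell cycle alteration. Growth was scored as inhibition against vehicle-only controls.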

[3] = NCI Yeast Anticancer Drug Screen. Data for the sgs1 mgt1 strain (AID 161);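 also: 0% = growth of cultures given vehicle only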; details: S. cerevisiae sgs1 mgt1 strain, at 50.0 µM, active compounds read high
Outline: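 Inhibition of yeast growth, normalised to vehicle-treated controls, is reported for a strain bearing genetic alterations in DNA damage repair.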

[4] = NCI Yeast Anticancer Drug Screen. Data for the cln2 rad14 strain (AID 165);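 also: 0% = growth equal to vehicle treated cultures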; details: S. cerevisiae cln2 rad14 strain, at 50.0 µM, active compounds read high
Outline: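 Growth of compound-exposed yeast (cln2 rad14 genotype) measured and expressed as inhibition relative to vehicle.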

[5] = NCI Yeast Anticancer Drug Screen. Data for the bub3 strain (AID 167); details: S. cerevisiae bub3 mutant strain, at 50.0 µM, active compounds read high
Outline: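 Inhibition values come from growth of compound-treated mutant yeast normalised to vehicle-treated controls.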

[6] = NCI Yeast Anticancer Drug Screen. Data for the mlh1 rad18 strain (AID 175); details: S. cerevisiae mlh1 rad18 strain growth inhibition; at 50.0 µM; active compounds read high
Outline: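 In this whole-cell yeast screen, a strain with altered DNA damage repair is challenged with compound, and its growth is measured against matched vehicle-treated controls.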

Measured: growth inhibition

O=C(Oc1ccc([N+](=O)[O-])cc1)C(CSC(c1ccccc1)(c1ccccc1)c1ccccc1)NC(c1ccccc1)(c1ccccc1)c1ccccc1 (stereo unspecified)
inactive: [1] -3.05% | [2] 20.9% | [3] 6.5% | [4] -19.8% | [5] -3.6% | [6] 23.9%

Cc1cc(NC(=O)COCC(=O)O)no1
inactive: [1] -7.15% | [2] -24.9% | [3] 5.65% | [4] 9.45% | [5] 0.6% | [6] -9.15%

O=C(Nc1ccc(C2=NCCN2)cc1)c1ccc(C(=O)Nc2ccc(C3=NCCN3)cc2)cc1
inactive: [1] -3.1% | [2] 7.45% | [3] 0.95% | [4] 2% | [5] 9.4% | [6] -19.6%

CC(=O)OC1C(NC(=O)OCc2ccccc2)CC(NC(=O)OCc2ccccc2)C(O)C1O (stereo unspecified)
inactive: [1] 34.4% | [2] -12.5% | [3] 5.4% | [4] -10.1% | [5] -1.9% | [6] 4.9%

COc1ccc(N(CN2C(=O)CCC2=O)CS(=O)(=O)c2ccc(Cl)cc2)cc1
inactive: [1] 16.6% | [2] 0.2% | [3] 11.5% | [4] 14.9% | [5] -3.75% | [6] -16.4%

CCOC(=O)NC(Nc1ncccn1)(C(=O)OCC)C(F)(F)F (stereo unspecified)
inactive: [1] -28.9% | [2] -29.4% | [3] -77.3% | [4] -15.6% | [5] -39.8% | [6] -34.9%

C[n+]1ccc(Nc2ccc(NC(=O)c3ccc(N)cc3)cc2)cc1
inactive: [1] 12.9% | [2] 20.4% | [3] 8.6% | [4] -5.05% | [5] 6.25% | [6] 17.4%

Cn1nc2ccc([N+](=O)[O-])cc2[n+]1[O-]
inactive: [1] 28.4% | [2] -2.45% | [3] -2.8% | [4] -19.4% | [5] 0.05% | [6] -17.2%

CCOC(=O)C1(Cc2ccc3c(c2)CCC3)Cc2cc3c(cc2C1=O)CCC3 (stereo unspecified)
inactive: [1] -11.1% | [2] -28.1% | [3] -17.9% | [4] 19.1% | [5] 14.2% | [6] -2.55%

CCCC1CCCC1C (stereo unspecified)
inactive: [1] 4.3% | [2] 4.25% | [3] 8.45% | [4] 5.4% | [5] 17.4% | [6] -1.85%

COc1cccc(OC)c1/C=C1\N=C(c2ccccc2)OC1=O
inactive: [1] -1.4% | [2] -1.4% | [3] 2.55% | [4] -56.9% | [5] 5.55% | [6] -9.25%

Cc1ccc(Sc2cccc3c2C(=O)c2c(Sc4ccc(C)cc4)cccc2C3(Br)c2ccccc2)cc1
inactive: [1] 13.9% | [2] -8.95% | [3] -2.95% | [4] -27.2% | [5] -0.15% | [6] 0.1%

Cc1cc2c(=O)cc(-c3ccc(O)cc3)oc2c(C(=O)O)c1C
inactive: [1] 2.7% | [2] -4.45% | [3] 14.3% | [4] 24.8% | [5] 0.6% | [6] 4.4%

CC(=O)Oc1cccc(CN2CCc3ccccc3C2)c1
inactive: [1] -3.05% | [2] -7.95% | [3] 1.55% | [4] -31.2% | [5] 8.8% | [6] -24.1%

CC(=O)N1CCCCC1C/C(C)=N/O (stereo unspecified)
inactive: [1] 3.55% | [2] 11.6% | [3] -5.95% | [4] -5.6% | [5] 1.35% | [6] 3.3%

CC(OC(=O)Nc1ccccc1)c1ccccc1 (stereo unspecified)
inactive: [1] 37.2% | [2] 7.9% | [3] 11.9% | [4] 9.9% | [5] 9.2% | [6] 17.4%

COc1cc(/C=N/N2CC(=O)N(c3ccccc3)CC2=O)cc(OC)c1
inactive: [1] -469% | [2] 18.1% | [3] 23.7% | [4] 7.1% | [5] 10.8% | [6] 13.1%

CCOP(=O)(OCC)/C(C#N)=C/c1ccc2ccccc2c1
inactive: [1] -7.5% | [2] -5.05% | [3] -16.8% | [4] -16.3% | [5] 5% | [6] -13.6%

COC/C(=N/Nc1ccc([N+](=O)[O-])cc1[N+](=O)[O-])C(C)(C)C
inactive: [1] -2.8% | [2] 16.4% | [3] 8.6% | [4] -26.3% | [5] -20.9% | [6] -16.8%

Cc1csc(-c2ccncc2)n1
inactive: [1] 6.05% | [2] 6.9% | [3] -1.55% | [4] -8.3% | [5] 20.5% | [6] -5.35%

O=C(OC(=O)c1cccc(Br)c1)c1cccc(Br)c1
inactive: [1] 10.2% | [2] -10.5% | [3] 26% | [4] 34.8% | [5] -5.7% | [6] 1%
